{
  "source": "ChEMBL document CHEMBL1961873",
  "about": "“Compounds: GSK PKIS; Assays: Nanosyn kinase panel” (2012)",
  "note": "“And” between values parts separate entries of the source, which are not always exact repeats. Equal entries are not always repeated.",
  "data": [
    {"molecular_target": "MAP/microtubule affinity-regulating kinase 3 (Homo sapiens) (UniProt P27448)", "sequence (P27448 whole entry, looked up)": "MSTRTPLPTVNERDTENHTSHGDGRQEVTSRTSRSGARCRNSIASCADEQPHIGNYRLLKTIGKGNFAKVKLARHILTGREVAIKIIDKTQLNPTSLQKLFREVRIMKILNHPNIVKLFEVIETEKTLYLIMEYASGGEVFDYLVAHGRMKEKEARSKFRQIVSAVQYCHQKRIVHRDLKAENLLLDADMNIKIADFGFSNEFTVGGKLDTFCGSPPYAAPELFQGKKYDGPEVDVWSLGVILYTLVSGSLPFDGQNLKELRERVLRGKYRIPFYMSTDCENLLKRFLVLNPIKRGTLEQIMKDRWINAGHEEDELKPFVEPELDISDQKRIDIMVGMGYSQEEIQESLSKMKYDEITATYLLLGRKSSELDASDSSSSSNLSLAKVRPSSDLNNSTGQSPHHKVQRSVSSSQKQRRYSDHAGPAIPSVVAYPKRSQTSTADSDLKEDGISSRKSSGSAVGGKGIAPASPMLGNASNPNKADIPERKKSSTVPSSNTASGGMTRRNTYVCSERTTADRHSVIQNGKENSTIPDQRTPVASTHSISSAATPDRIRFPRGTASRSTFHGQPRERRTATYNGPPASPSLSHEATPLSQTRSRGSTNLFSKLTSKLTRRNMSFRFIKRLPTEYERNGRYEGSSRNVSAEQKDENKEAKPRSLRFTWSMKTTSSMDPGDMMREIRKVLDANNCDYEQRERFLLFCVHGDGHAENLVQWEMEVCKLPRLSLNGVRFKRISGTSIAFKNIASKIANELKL", "conditions": "at 1 µM", "values": [
      {"smiles": "Fc1ccc(Nc2nccc(-c3c(-c4ccc(C(F)(F)F)cc4)nn4ncccc34)n2)cc1F", "inhibition": "3.91%"},
      {"smiles": "NS(=O)(=O)c1ccc(N/N=C2\\C(=O)Nc3cccc(CCc4ccncc4)c32)cc1", "inhibition": "3.11%"},
      {"smiles": "CCS(=O)(=O)c1ccc(OC)c(Nc2ncc(-c3cccc(F)c3)o2)c1", "inhibition": "2.56%"},
      {"smiles": "COc1ccc(-c2nn3ncccc3c2-c2ccnc(Nc3ccc(F)c(F)c3)n2)cc1", "inhibition": "10.5%"},
      {"smiles": "COc1cc(N2CCN(C(C)C)CC2)ccc1Nc1nc(Nc2cccc3ncccc23)c2cc[nH]c2n1", "inhibition": "3.2%"},
      {"smiles": "N#Cc1ccc2c(-c3ccnc(NC4CC4)n3)c(-c3ccc(F)cc3)nn2c1", "inhibition": "0.43%"},
      {"smiles": "CNC(=O)c1cncc(/C=C/c2ccccc2C)c1", "inhibition": "6.03%"},
      {"smiles": "CS(=O)(=O)Nc1ccc(-c2ccc3c(NC(=O)C4CC4)n[nH]c3c2)cc1", "inhibition": "0.81%"},
      {"smiles": "CS(=O)(=O)Nc1ccc(-c2cc(-c3ccccc3)cc(C(N)=O)c2N)cc1", "inhibition": "0.12%"},
      {"smiles": "Cc1ccc(-c2cc3c(NC(=O)C4CC4)ncnc3o2)cc1", "inhibition": "7.2%"},
      {"smiles": "c1ccc(-c2n[nH]cc2-c2ccnc(-c3ccc(OCCn4ccnc4)cc3)c2)nc1", "inhibition": "6.87%"},
      {"smiles": "CCN1CCC(C(=O)Nc2n[nH]c3nnc(-c4cccc(F)c4F)cc23)CC1", "inhibition": "1.76%"},
      {"smiles": "COC(=O)Nc1nc2ccc(Oc3ccc(NC(=O)Nc4cc(C(F)(F)F)ccc4F)cc3)cc2s1", "inhibition": "-0.18%"},
      {"smiles": "Cc1cc(O)cc(C)c1/C=C/c1cncc(C(N)=O)c1", "inhibition": "3.59%"},
      {"smiles": "Fc1cccc(COc2ccc(Nc3ncncc3C#Cc3ccccc3)cc2Cl)c1", "inhibition": "4.26%"},
      {"smiles": "COc1cc(N2CCN(C(C)C)CC2)ccc1Nc1nc(Nc2cccc(F)c2C(=O)O)c2cc[nH]c2n1", "inhibition": "4.97%"},
      {"smiles": "COc1ccccc1-c1cc(/C=C2\\C(=O)Nc3ncc(Br)cc32)cc(Br)c1O", "inhibition": "1.27%"},
      {"smiles": "Nc1nccc(-c2c(-c3ccc(F)cc3)ncn2C2CCNCC2)n1", "inhibition": "0.65% and -2.22%"},
      {"smiles": "CN1CCC(C(=O)Nc2n[nH]c3nc(-c4ccc(O)cc4)c(Br)cc23)CC1", "inhibition": "2.99% and 3.23%"},
      {"smiles": "NS(=O)(=O)c1cccc(N/C=C2\\C(=O)Nc3ccccc32)c1", "inhibition": "17%"},
      {"smiles": "CS(=O)(=O)CCNCc1ccc(-c2ccc3ncnc(Nc4ccc(OCc5cccc(C(F)(F)F)c5)cc4)c3c2)o1", "inhibition": "3.96%"},
      {"smiles": "Cc1cc(O)cc(C)c1/C=C/c1cncc(C(=O)OC(C)(C)C)c1", "inhibition": "1.89%"},
      {"smiles": "CC1=C(C(=O)Nc2ccc3[nH]nc(C)c3c2)C(c2ccc(C(F)(F)F)cc2)CC(=O)N1", "note": "(configuration not stated)", "inhibition": "5.26%"},
      {"smiles": "Cn1c(-c2nonc2N)nc2cnccc21", "inhibition": "9.08%"},
      {"smiles": "O=C(O[C@H]1CN[C@H](C#Cc2cc3ncnc(Nc4ccc(OCc5cccc(F)c5)c(Cl)c4)c3s2)C1)N1CCOCC1", "inhibition": "10.1%"},
      {"smiles": "CCS(=O)(=O)c1ccc(OC)c(Nc2ncc(-c3cccc(C(C)=O)c3)o2)c1", "inhibition": "10.1%"},
      {"smiles": "Cc1c2ccc(N(C)c3ccnc(Nc4cccc(S(N)(=O)=O)c4)n3)cc2nn1C", "inhibition": "5.76%"},
      {"smiles": "COc1cc(Nc2ncc(-c3ccccc3)o2)cc(OC)c1", "inhibition": "2.48%"},
      {"smiles": "CNC(=O)c1ncccc1Nc1nc(Nc2cc3c(cc2OC)CCCN3C(=O)CN(C)C)nc2[nH]ccc12", "inhibition": "3.77%"},
      {"smiles": "CN(c1ccc(NC(=O)NCCN2CCOCC2)cc1)c1ccnc(Nc2ccc(CS(C)(=O)=O)cc2)n1", "inhibition": "9.85%"},
      {"smiles": "c1cnn2ncc(-c3ccnc(NCCCN4CCOCC4)n3)c2c1", "inhibition": "-0.34%"}
    ]},
    {"molecular_target": "T1, MAP/microtubule affinity-regulating kinase 4 (Homo sapiens) (UniProt Q96L34)", "T1 sequence (whole entry)": "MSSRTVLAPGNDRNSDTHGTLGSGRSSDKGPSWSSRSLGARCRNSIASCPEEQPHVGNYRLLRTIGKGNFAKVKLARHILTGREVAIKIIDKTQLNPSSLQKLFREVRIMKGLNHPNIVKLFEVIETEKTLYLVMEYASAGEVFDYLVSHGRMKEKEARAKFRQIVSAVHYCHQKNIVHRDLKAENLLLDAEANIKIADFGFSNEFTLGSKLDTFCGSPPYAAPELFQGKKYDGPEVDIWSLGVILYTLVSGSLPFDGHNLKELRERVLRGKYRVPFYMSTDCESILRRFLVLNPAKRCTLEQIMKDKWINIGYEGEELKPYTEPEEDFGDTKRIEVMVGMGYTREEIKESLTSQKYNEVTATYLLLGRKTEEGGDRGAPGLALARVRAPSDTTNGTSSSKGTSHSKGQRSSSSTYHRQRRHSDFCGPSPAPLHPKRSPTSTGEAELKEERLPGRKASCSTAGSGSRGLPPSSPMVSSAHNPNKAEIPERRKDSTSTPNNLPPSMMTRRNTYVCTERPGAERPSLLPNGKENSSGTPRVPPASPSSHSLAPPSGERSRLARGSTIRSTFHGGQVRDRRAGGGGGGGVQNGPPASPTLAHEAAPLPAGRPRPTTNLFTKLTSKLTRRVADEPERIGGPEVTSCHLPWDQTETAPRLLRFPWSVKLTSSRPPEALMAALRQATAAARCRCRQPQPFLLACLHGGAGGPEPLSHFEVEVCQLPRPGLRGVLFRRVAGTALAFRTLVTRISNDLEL", "conditions": "at 0.1 µM", "values": [
      {"smiles": "Fc1ccc(Nc2nccc(-c3c(-c4ccc(C(F)(F)F)cc4)nn4ncccc34)n2)cc1F", "inhibition": "1.29%"},
      {"smiles": "NS(=O)(=O)c1ccc(N/N=C2\\C(=O)Nc3cccc(CCc4ccncc4)c32)cc1", "inhibition": "2.47%"},
      {"smiles": "CCS(=O)(=O)c1ccc(OC)c(Nc2ncc(-c3cccc(F)c3)o2)c1", "inhibition": "2.11%"},
      {"smiles": "COc1ccc(-c2nn3ncccc3c2-c2ccnc(Nc3ccc(F)c(F)c3)n2)cc1", "inhibition": "1.45%"},
      {"smiles": "COc1cc(N2CCN(C(C)C)CC2)ccc1Nc1nc(Nc2cccc3ncccc23)c2cc[nH]c2n1", "inhibition": "0.47%"},
      {"smiles": "N#Cc1ccc2c(-c3ccnc(NC4CC4)n3)c(-c3ccc(F)cc3)nn2c1", "inhibition": "0.81%"},
      {"smiles": "CNC(=O)c1cncc(/C=C/c2ccccc2C)c1", "inhibition": "1.26%"},
      {"smiles": "CS(=O)(=O)Nc1ccc(-c2ccc3c(NC(=O)C4CC4)n[nH]c3c2)cc1", "inhibition": "2.19%"},
      {"smiles": "CS(=O)(=O)Nc1ccc(-c2cc(-c3ccccc3)cc(C(N)=O)c2N)cc1", "inhibition": "0.69%"},
      {"smiles": "Cc1ccc(-c2cc3c(NC(=O)C4CC4)ncnc3o2)cc1", "inhibition": "1.77%"},
      {"smiles": "c1ccc(-c2n[nH]cc2-c2ccnc(-c3ccc(OCCn4ccnc4)cc3)c2)nc1", "inhibition": "1.49%"},
      {"smiles": "CCN1CCC(C(=O)Nc2n[nH]c3nnc(-c4cccc(F)c4F)cc23)CC1", "inhibition": "0.44%"},
      {"smiles": "COC(=O)Nc1nc2ccc(Oc3ccc(NC(=O)Nc4cc(C(F)(F)F)ccc4F)cc3)cc2s1", "inhibition": "-0.51%"},
      {"smiles": "Cc1cc(O)cc(C)c1/C=C/c1cncc(C(N)=O)c1", "inhibition": "0.98%"},
      {"smiles": "Fc1cccc(COc2ccc(Nc3ncncc3C#Cc3ccccc3)cc2Cl)c1", "inhibition": "0.48%"},
      {"smiles": "COc1cc(N2CCN(C(C)C)CC2)ccc1Nc1nc(Nc2cccc(F)c2C(=O)O)c2cc[nH]c2n1", "inhibition": "1.88%"},
      {"smiles": "COc1ccccc1-c1cc(/C=C2\\C(=O)Nc3ncc(Br)cc32)cc(Br)c1O", "inhibition": "2.01%"},
      {"smiles": "Nc1nccc(-c2c(-c3ccc(F)cc3)ncn2C2CCNCC2)n1", "inhibition": "-0.05% and 0.87%"},
      {"smiles": "CN1CCC(C(=O)Nc2n[nH]c3nc(-c4ccc(O)cc4)c(Br)cc23)CC1", "inhibition": "2.14% and -0.03%"},
      {"smiles": "NS(=O)(=O)c1cccc(N/C=C2\\C(=O)Nc3ccccc32)c1", "inhibition": "4.17%"},
      {"smiles": "CS(=O)(=O)CCNCc1ccc(-c2ccc3ncnc(Nc4ccc(OCc5cccc(C(F)(F)F)c5)cc4)c3c2)o1", "inhibition": "1.47%"},
      {"smiles": "Cc1cc(O)cc(C)c1/C=C/c1cncc(C(=O)OC(C)(C)C)c1", "inhibition": "0.38%"},
      {"smiles": "CC1=C(C(=O)Nc2ccc3[nH]nc(C)c3c2)C(c2ccc(C(F)(F)F)cc2)CC(=O)N1", "note": "(configuration not stated)", "inhibition": "-0.05%"},
      {"smiles": "Cn1c(-c2nonc2N)nc2cnccc21", "inhibition": "1.25%"},
      {"smiles": "O=C(O[C@H]1CN[C@H](C#Cc2cc3ncnc(Nc4ccc(OCc5cccc(F)c5)c(Cl)c4)c3s2)C1)N1CCOCC1", "inhibition": "1.79%"},
      {"smiles": "CCS(=O)(=O)c1ccc(OC)c(Nc2ncc(-c3cccc(C(C)=O)c3)o2)c1", "inhibition": "0.67%"},
      {"smiles": "Cc1c2ccc(N(C)c3ccnc(Nc4cccc(S(N)(=O)=O)c4)n3)cc2nn1C", "inhibition": "2.63%"},
      {"smiles": "COc1cc(Nc2ncc(-c3ccccc3)o2)cc(OC)c1", "inhibition": "1.86%"},
      {"smiles": "CNC(=O)c1ncccc1Nc1nc(Nc2cc3c(cc2OC)CCCN3C(=O)CN(C)C)nc2[nH]ccc12", "inhibition": "2.04%"},
      {"smiles": "CN(c1ccc(NC(=O)NCCN2CCOCC2)cc1)c1ccnc(Nc2ccc(CS(C)(=O)=O)cc2)n1", "inhibition": "1.24%"},
      {"smiles": "c1cnn2ncc(-c3ccnc(NCCCN4CCOCC4)n3)c2c1", "inhibition": "1.05%"}
    ]}
  ]
}
